Tau fibril FP = inhibitors of human tau fibril formation | AID 1468 | K18 P301L tau heparin fibrillization, Alexa594 FP, 6 h | P10636 | actives 0.39% (n = 280,000) | Potency, µM (series often up to 57.7 µM), for the others: top-dose activity, negative = inhibition, usual class: inhibitors; note: potency is the fitted concentration of half-maximal effect; nearly all actives have a fitted effect of over 55% in size
Target sequence (P10636 561-689 P618L limits assumed): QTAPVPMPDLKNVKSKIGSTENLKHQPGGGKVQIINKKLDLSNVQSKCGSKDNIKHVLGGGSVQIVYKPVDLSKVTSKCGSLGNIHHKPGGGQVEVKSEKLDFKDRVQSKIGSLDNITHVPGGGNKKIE
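Recombinant K18 P301L […], labeled with Alexa 594 at 0.24 uM over 15 uM unlabeled; heparin inducer 20 uM final; 37 C, 6 hr; FP endpoint.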
Tau ThT inhib = inhibitors of human tau fibril formation, thioflavin T binding; P10636; recombinant tau K18 P301L, heparin-induced fibrillization, ThT fluorescence; Potency, µM (doses to about 57.4 µM), for inactives: top-dose activity, negative = inhibition, most hits filed as inhibitors; actives 2.1% (n = 270,000); AID 1460; note: potency is the fitted concentration of half-maximal effect; nearly all actives have a fitted effect of over 55% in size
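ThT emission at 510 nm, taken 1 hr after adding 30 uM dye, quantifies aggregates formed when 20 uM heparin acts on human tau K18 P301L for 6 hr at 37 C.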
KDM4E inh = inhibitors of human JMJD2E histone demethylase; B2RXH2; JMJD2E catalytic domain, FDH-coupled NADH fluorescence (FDH is formaldehyde dehydrogenase); Potency, µM (highest dose often 57.1 µM), for inactives: at the highest dose activity change, negative = inhibition, actives largely listed as inhibitors; actives 1.6% (n = 230,000); active = well fitted inhibition curve with a large enough effect, not every such curve was filed as active; inconclusive = small, poorly fitted or top-dose-only effect, or another doubt; inactive = no such curve, though single readings can be large or run the other way;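 note: potency is the fitted concentration of half-maximal effect; 0% = wells with enzyme and -100% = buffer wells without enzyme; nearly all actives have a fitted effect of over 50% in size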
Target sequence (B2RXH2 1-337 limits assumed): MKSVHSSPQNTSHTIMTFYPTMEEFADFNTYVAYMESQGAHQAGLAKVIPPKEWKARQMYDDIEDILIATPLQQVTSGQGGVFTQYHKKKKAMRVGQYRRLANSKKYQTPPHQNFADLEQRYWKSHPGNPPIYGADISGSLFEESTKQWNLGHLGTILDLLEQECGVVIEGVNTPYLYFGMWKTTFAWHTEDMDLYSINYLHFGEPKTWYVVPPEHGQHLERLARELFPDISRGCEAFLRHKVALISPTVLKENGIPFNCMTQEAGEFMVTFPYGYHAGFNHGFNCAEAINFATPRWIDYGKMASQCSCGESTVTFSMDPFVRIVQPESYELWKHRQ
Tau fluor cs = counter-screen for tau fibril formation inhibitors; tau K18 P301L Alexa594 fluorescence, heparin fibrillization; Potency, µM (highest dose often 57.7 µM), inactives show top-dose activity change, negative = decrease; actives 0.93% (n = 280,000); AID 1463; note: potency is the fitted concentration of half-maximal effect; nearly all actives have a fitted effect of over 55% in size
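Human tau K18 P301L (15 uM unlabeled, 0.24 uM Alexa 594-labeled) in 100 mM sodium acetate pH 7 with 20 uM heparin, 6 hr at 37 C. ThT 30 uM added, 1 hr ambient; Alexa 594 FP and total fluorescence read at 555/632 nm.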
Coupling enz = inhibits coupling enzyme system, counter-screen for aldolase hits; coupling enzyme system counterscreen, AmpLite Red fluorescence; activity change, negative = inhibition, % at 58.2 µM, hits read low; actives 0.67% (n = 290,000); in the data active = activity change below about -30%
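Activity here indicates interference with the coupling reaction, not aldolase inhibition. Compounds at 57.5 uM final met coupling enzymes for 10 min at RT; substrate and AmpLite Red detection followed, with a 525/598 nm fluorescence read after 20 min.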
Starred values were filed as active, the others as inactive; [ ] = dose if it differs, or a comment. Only some compounds are listed: those with a hit (about 3% of all), similar ones and a draw of the others. Unless noted, calls come from the whole dose curve; as a rule, active = well fitted curve in the direction sought with a large enough effect; inconclusive = small, poorly fitted or top-dose-only effect, or another doubt; inactive = no such curve, though single readings can be large; an effect the other way counts as inactive or inconclusive. Unless noted, % is set by controls: 0 for no effect and ±100 for the full control effect.

CCOC(=O)c1ccc(-c2ccc(C3Nc4ccccc4C(=O)N3O)o2)cc1 (stereo unspecified) was read as Tau fibril FP 12.8%, Tau ThT inhib inconclusive, KDM4E inh inconclusive, Tau fluor cs -18.4% and Coupling enz 0.2.
`CCOC(=O)c1c(C)sc(-c2c(-c3ccccc3)[nH]c3[nH]c(=O)[nH]c(=O)c23)c1O` gave Tau fibril FP 4.0%, Tau ThT inhib inconclusive and Tau fluor cs 6.31µM*[quencher].
`C[C@H]1c2cccc(O)c2C(O)=C2C(=O)[C@]3(O)C(O)=C(C(N)=O)C(=O)C(N(C)C)[C@@H]3[C@@H](O)C21` (stereo partly specified) gave Tau fibril FP -7.7%, Tau ThT inhib inconclusive, KDM4E inh inconclusive and Tau fluor cs -22.0%.
COc1ccccc1Nc1c2c(nc3ccccc13)CCC2 was read as Coupling enz 0.8.
Screening COc1cccc2c1CCCC2CCCN1CCN(C2CCCCC2)CC1 (stereo unspecified) returned Coupling enz -1.0.
Screening Cc1ccc(F)cc1NC(=O)Nc1cc(C(C)(C)C)nn1C returned Tau fibril FP 5.4%, Tau ThT inhib -4.6%, KDM4E inh -3.5%, Tau fluor cs -26.6% and Coupling enz -0.3.
`O=C(O)CC/C(=C\c1ccc(N2CCCC2)c([N+](=O)[O-])c1)c1nc2ccccc2s1` gave Tau fibril FP -11.5%, Tau ThT inhib 4.47µM*, KDM4E inh 8.1%, Tau fluor cs -23.9% and Coupling enz 2.4.
For CN(C(=O)c1ccc(OCC=C(c2ccccc2)c2ccccc2)cc1)c1ccccc1I the results were Coupling enz -1.9.
Screening CCN1/C(=N\N)c2cccc3cccc1c23 returned Tau fibril FP 6.1%, Tau ThT inhib 7.94µM*, KDM4E inh 9.1%, Tau fluor cs inconclusive and Coupling enz -47.0*.
Cc1ccc(Cl)cc1-n1c(=O)cc(N2CCN(c3ccccc3)CC2)[nH]c1=O was read as Tau fibril FP -11.1%, Tau ThT inhib -9.6% and Tau fluor cs -12.6%.
Screening CC(=O)N1CCN(C(=S)c2ccc(Cl)cc2)CC1 returned Tau fibril FP -3.1%, Tau ThT inhib 5.6%, KDM4E inh 4.9%, Tau fluor cs 0.3% and Coupling enz 2.5.
N#C/C(=C/c1ccc(O)c([N+](=O)[O-])c1)C(=O)Nc1ccccc1 was read as Tau fibril FP 8.1%, Tau ThT inhib 8.91µM*, KDM4E inh -10.7%, Tau fluor cs inconclusive and Coupling enz 6.5.
Screening Cc1c(C(=O)N2CCCC2)oc2c1-c1[nH]ncc1CC2 returned Tau fibril FP -7.7%, Tau ThT inhib inconclusive, KDM4E inh -5.7%, Tau fluor cs -21.2% and Coupling enz -49.3*.
`CC1=C(C(=O)N2CCOCC2)C(c2ccc(O)cc2)NC(=S)N1` (stereo unspecified) gave Tau fibril FP 0.0%, Tau ThT inhib -7.1%, KDM4E inh -23.6%, Tau fluor cs -3.7% and Coupling enz 0.3.
Screening O=C(Nc1ccc(F)cc1)Nc1cc(OCC(F)(F)F)cc(OCC(F)(F)F)c1 returned Tau fibril FP 8.91µM*, Tau ThT inhib -4.2%, KDM4E inh -4.3%, Tau fluor cs inconclusive and Coupling enz -0.1.
For Oc1cc2c(cc1O)[C@@H]1c3ccc(O)c(O)c3OC[C@]1(O)C2 the results were Tau fibril FP inconclusive, Tau ThT inhib 14.1µM*, KDM4E inh 14.1µM*, Tau fluor cs inconclusive and Coupling enz -14.5.
CCN(C(=O)c1cn(CC)c(=O)c2cc(OC)c(OC)cc12)c1ccc(C)c(C)c1 was read as Tau fibril FP -2.1%, Tau ThT inhib 0.9% and Tau fluor cs -1.2%.
For Cc1cccc(NC(=O)CSc2nc3ccccc3nc2N2CCCCC2)c1C the results were Tau fibril FP -3.2%, Tau ThT inhib -3.2% and Tau fluor cs -13.8%.
Screening C=CCSc1nnc2nc3c(nn12)c1cc(C)ccc1n3CC=C returned Tau fibril FP 3.1%, Tau ThT inhib 28.2µM*, KDM4E inh -3.0%, Tau fluor cs -5.0% and Coupling enz 0.7.
Screening CSc1nnc(-c2ccccc2N=Cc2c(C)[nH]n(-c3ccc4ccccc4c3)c2=O)c(=O)[nH]1 returned Tau fibril FP -3.1%, Tau ThT inhib 22.4µM*, KDM4E inh 8.0%, Tau fluor cs -13.7% and Coupling enz 0.0.
`COc1ccc(C2=Nn3c(nnc3-c3ccccc3C)SC2)cc1` gave Coupling enz 3.8.
Screening CN1CCN(NS(=O)(=O)c2cccs2)CC1 returned Tau fibril FP inconclusive, Tau ThT inhib 12.6µM*, KDM4E inh -1.0%, Tau fluor cs -16.9% and Coupling enz -0.5.
Screening Cc1ccccc1NC(=O)c1cccc2nc3ccccc3nc12 returned Tau fibril FP inconclusive, Tau ThT inhib 8.91µM*, KDM4E inh 6.9% and Tau fluor cs inconclusive.
O=[N+]([O-])c1ccc(Sc2cccc3cccnc23)cc1 was read as Tau fibril FP 10.6%, Tau ThT inhib inconclusive, KDM4E inh 2.7%, Tau fluor cs inconclusive and Coupling enz -42.0*.
Screening CCN(C(=O)C1CCCN(c2ncnc3c2nc2n3CCCCC2)C1)c1cccc(C)c1 (stereo unspecified) returned Tau fibril FP -9.8%, Tau ThT inhib -6.6% and Tau fluor cs -0.2%.
